Data: the supplement of paper PMC11732987, “Enantioselective OTUD7B fragment discovery through chemoproteomics screening and high-throughput optimisation” (Communications Chemistry, 2025)

Columns and labels:
Assay in all cases: log2 ratio of Biotin-Ahx-Ub-VS probe labelling (fragment/DMSO); higher = less target engagement (more negative = stronger competition), active = hit call of the paper (q ≤ 0.05, log2 ratio ≤ -1)
Conditions in all cases: compound concentration: 200 uM; treatment time: 3 h
USP34 = USP34 (UniProt Q70CQ2)
Chain of USP34 (Q70CQ2 whole entry, the tested form may be a part): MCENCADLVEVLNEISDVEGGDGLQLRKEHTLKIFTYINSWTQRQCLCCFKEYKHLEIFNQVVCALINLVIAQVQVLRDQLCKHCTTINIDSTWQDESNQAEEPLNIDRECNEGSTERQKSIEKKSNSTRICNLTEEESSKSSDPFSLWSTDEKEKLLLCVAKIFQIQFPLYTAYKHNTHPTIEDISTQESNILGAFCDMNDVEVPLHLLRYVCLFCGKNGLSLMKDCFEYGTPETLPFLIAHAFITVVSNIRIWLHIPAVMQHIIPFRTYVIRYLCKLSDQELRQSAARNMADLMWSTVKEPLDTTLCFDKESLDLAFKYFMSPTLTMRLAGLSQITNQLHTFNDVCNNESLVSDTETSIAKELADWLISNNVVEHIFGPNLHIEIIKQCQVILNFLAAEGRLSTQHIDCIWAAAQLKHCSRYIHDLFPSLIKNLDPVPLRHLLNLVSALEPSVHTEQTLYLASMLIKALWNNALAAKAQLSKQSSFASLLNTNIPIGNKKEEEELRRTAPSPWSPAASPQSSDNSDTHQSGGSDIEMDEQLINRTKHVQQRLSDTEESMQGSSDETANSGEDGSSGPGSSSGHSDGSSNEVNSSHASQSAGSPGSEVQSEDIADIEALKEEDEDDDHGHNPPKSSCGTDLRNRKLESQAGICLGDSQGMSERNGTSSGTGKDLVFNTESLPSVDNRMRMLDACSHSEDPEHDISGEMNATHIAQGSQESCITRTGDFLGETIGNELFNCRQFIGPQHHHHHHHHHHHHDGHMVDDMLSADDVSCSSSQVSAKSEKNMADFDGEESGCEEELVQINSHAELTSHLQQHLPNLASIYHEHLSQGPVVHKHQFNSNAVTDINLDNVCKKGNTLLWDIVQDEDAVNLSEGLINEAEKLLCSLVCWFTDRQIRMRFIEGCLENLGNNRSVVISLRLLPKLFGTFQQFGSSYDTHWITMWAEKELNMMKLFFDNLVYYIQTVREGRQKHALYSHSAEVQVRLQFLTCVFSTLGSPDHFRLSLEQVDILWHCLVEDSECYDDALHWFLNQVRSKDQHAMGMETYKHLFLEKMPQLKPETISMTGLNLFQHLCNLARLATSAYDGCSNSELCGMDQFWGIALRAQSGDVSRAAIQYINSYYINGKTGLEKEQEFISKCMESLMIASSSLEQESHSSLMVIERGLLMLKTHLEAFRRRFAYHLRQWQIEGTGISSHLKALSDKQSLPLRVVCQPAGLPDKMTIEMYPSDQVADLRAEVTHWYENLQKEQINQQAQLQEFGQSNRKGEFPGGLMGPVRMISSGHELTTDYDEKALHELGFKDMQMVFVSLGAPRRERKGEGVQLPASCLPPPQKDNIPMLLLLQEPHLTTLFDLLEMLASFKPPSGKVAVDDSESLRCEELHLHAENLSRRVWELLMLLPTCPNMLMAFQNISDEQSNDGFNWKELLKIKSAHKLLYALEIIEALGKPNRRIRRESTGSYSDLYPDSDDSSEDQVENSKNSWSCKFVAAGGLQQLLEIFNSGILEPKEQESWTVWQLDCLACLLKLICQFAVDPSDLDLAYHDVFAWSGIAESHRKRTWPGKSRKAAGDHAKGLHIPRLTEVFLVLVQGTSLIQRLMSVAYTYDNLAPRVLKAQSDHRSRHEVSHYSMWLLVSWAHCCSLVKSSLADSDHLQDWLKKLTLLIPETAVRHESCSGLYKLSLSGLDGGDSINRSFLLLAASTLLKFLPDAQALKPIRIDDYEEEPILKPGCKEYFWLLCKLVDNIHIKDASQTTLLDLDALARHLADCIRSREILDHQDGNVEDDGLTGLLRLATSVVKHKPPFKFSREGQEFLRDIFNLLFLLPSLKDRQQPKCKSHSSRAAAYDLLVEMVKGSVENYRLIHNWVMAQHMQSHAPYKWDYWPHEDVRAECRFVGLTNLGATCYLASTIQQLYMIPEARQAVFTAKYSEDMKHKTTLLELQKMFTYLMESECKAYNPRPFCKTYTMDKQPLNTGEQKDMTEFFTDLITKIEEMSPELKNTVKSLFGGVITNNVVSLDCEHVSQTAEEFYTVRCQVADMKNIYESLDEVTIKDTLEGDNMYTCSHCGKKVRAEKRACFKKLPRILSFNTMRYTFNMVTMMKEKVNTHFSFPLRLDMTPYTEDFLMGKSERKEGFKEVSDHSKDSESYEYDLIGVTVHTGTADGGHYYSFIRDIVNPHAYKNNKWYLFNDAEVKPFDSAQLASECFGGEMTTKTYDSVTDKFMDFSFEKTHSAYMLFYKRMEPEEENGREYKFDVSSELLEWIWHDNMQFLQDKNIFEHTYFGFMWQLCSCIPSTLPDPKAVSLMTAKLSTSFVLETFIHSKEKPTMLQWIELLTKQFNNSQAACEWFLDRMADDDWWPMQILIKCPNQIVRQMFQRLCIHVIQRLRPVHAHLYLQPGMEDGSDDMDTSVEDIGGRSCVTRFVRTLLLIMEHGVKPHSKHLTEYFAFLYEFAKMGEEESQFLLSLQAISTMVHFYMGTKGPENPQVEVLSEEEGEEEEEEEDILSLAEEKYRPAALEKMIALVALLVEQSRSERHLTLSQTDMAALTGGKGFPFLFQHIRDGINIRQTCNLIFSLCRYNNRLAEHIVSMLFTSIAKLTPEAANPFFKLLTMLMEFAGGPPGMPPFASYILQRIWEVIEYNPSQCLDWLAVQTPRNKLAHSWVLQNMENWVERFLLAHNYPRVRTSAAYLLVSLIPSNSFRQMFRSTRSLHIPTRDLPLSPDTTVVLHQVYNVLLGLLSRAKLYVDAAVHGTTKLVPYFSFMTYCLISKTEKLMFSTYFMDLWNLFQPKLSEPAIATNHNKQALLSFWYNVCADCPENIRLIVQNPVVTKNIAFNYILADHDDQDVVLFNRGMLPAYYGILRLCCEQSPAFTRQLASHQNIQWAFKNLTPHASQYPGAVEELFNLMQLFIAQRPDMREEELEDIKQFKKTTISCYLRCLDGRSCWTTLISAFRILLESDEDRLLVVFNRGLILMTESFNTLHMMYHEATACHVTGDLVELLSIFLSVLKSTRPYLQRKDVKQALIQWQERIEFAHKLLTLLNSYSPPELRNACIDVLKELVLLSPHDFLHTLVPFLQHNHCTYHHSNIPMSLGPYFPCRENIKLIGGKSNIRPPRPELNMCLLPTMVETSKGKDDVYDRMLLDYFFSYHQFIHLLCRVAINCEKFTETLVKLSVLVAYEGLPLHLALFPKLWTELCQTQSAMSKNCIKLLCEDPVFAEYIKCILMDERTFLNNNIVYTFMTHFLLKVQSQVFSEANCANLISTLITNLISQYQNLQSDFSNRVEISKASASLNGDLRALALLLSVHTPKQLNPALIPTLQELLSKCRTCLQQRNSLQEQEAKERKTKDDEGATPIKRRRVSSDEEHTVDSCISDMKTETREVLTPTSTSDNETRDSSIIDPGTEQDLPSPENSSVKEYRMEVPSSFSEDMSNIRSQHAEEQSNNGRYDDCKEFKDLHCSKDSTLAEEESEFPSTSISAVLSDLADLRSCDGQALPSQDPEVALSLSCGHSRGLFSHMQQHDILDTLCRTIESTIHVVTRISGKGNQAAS
In short: (§1)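 Labelled DUBs from HEK293T lysate were NeutrAvidin-enriched, digested with LysC and trypsin, and run by diaPASEF LC-MS/MS. Before that, each 495 µg sample in Tris/CHAPS/IGEPAL buffer with protease inhibitors was treated in triplicate with fragment at 200 µM or vehicle for 3 h, then with Biotin-Ahx-Ub-VS at 0.5 µM final for 1 h. Values are average log2 ratios of fragment over vehicle by unpaired t-test, based on global-median-normalised Spectronaut label-free quantities from proteins with ≥2 unique peptides.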

USP36 = target: T1, USP36 (UniProt Q9P275)
T1 sequence (whole entry): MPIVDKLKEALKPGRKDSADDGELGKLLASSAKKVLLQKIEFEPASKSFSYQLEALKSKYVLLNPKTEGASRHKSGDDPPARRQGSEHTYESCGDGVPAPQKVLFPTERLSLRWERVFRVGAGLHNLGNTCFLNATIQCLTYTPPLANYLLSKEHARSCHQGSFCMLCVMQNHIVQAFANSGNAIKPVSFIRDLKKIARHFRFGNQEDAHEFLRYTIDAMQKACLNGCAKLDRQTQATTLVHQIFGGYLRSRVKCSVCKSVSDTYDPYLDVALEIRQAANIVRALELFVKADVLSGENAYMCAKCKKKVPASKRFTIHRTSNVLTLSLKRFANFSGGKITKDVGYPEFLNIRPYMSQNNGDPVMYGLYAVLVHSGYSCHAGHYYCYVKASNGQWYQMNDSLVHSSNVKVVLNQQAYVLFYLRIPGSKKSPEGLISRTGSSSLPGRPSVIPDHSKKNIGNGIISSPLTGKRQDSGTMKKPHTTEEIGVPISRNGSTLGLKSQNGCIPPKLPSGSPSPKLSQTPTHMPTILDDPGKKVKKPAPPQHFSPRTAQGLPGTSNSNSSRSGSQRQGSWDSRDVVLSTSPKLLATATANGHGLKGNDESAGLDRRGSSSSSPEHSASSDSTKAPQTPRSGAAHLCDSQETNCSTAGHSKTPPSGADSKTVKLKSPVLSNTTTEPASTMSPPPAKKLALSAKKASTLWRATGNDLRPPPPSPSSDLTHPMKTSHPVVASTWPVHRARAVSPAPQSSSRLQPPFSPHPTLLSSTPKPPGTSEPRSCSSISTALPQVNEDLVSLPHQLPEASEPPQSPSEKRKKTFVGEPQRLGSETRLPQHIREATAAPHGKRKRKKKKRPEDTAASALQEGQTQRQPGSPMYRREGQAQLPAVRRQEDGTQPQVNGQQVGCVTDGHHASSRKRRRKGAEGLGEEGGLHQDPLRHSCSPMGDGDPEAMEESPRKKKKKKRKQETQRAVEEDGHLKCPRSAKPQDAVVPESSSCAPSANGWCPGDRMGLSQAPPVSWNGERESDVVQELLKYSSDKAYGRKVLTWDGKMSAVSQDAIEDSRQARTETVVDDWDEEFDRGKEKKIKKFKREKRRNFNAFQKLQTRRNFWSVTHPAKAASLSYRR
In short: as §1

USP38 = target: T2, USP38 (UniProt Q8NB14)
T2 sequence (whole entry): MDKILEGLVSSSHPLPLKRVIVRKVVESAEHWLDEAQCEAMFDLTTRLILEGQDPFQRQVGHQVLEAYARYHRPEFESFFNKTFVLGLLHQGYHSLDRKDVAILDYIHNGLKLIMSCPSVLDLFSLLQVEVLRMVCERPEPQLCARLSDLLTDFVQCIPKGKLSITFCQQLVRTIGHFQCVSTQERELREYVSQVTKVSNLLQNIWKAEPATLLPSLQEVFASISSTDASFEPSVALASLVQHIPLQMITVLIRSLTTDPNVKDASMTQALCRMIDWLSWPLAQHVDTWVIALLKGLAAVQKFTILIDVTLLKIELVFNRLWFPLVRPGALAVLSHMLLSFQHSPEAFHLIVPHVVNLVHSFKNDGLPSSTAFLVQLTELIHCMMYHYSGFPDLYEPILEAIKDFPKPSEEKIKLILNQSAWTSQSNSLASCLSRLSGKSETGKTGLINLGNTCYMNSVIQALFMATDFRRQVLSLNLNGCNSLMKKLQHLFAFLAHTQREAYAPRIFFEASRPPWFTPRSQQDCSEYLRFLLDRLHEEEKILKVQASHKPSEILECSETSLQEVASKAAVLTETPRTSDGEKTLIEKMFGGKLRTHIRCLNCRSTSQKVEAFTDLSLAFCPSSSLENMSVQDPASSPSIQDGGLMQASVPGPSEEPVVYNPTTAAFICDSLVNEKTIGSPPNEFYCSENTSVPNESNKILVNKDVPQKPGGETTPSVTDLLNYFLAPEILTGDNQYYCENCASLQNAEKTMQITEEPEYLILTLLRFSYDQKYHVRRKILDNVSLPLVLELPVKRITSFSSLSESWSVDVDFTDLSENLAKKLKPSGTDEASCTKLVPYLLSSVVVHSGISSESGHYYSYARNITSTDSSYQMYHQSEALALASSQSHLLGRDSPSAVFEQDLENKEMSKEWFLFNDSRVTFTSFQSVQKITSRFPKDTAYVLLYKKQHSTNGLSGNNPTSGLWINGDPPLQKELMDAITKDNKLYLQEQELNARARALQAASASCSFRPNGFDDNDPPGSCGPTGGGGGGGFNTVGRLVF
In short: as §1

USP39 = target: T3, USP39 (UniProt Q53GS9)
T3 sequence (whole entry): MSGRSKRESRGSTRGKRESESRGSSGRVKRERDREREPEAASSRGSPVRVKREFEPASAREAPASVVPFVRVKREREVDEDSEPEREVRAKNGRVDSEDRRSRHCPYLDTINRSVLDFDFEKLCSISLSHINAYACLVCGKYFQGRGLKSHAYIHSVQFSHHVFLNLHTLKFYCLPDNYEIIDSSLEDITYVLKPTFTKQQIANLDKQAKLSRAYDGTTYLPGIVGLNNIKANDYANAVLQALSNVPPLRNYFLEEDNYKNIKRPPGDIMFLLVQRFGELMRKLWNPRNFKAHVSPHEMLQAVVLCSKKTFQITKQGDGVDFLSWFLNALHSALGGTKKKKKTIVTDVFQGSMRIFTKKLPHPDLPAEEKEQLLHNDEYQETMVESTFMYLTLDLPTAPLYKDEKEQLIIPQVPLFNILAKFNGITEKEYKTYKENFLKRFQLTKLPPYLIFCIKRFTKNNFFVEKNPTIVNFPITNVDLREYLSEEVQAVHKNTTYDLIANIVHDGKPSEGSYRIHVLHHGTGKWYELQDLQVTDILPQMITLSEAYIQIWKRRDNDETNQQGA
In short: as §1

USP4 = target: T4, USP4 (UniProt Q13107)
T4 sequence (whole entry): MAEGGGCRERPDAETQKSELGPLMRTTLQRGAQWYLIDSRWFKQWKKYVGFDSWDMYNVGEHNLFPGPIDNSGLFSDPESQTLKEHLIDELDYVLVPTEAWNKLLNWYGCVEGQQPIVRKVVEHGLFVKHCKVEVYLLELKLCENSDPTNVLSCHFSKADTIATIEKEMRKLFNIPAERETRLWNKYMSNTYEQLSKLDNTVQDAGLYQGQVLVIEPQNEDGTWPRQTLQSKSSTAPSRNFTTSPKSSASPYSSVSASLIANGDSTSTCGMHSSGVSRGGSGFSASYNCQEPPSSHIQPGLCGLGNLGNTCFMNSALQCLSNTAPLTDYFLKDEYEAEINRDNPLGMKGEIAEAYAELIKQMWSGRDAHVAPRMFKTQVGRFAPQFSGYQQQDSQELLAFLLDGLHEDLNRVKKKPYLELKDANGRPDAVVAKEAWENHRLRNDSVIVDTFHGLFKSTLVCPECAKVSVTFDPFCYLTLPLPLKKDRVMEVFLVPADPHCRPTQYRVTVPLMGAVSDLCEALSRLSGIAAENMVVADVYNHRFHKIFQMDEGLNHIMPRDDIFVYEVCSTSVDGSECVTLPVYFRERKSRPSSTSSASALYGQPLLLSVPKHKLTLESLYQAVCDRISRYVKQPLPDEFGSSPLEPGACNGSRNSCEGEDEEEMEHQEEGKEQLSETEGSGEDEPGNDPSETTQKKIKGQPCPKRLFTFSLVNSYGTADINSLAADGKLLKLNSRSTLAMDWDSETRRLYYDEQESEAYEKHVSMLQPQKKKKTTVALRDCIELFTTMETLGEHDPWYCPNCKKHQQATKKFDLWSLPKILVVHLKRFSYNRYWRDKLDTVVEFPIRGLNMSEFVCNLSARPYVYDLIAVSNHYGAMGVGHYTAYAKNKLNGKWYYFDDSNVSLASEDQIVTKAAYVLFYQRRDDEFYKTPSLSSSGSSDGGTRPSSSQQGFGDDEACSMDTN
In short: as §1

Measured: log2 ratio of Biotin-Ahx-Ub-VS probe labelling

Cc1nc(-c2cccc(NC(=O)CCl)c2)cs1
inactive: USP34 -0.392 | USP36 0.0209 | USP38 -0.179 | USP39 0.188 | USP4 -0.239
